# Laboratory results published in PMC7862700, “An all-to-all approach to the identification of sequence-specific readers for epigenetic DNA modifications on cytosine”.
# Tests used:
# Experiment in all cases: DAPPL (digital affinity profiling via proximity ligation, sequencing); 10 mM Tris-HCl pH 7.5, 50 mM NaCl, 1 mM DTT, 4% glycerol, room temperature, 30 min; GST-TFs on glutathione beads, 16-mer random dsDNA library, 0.1% formaldehyde crosslink after washing; high values mean tight binding
# Conditions in all cases: protein: recombinant; tags: N-terminal GST; dsDNA, one strand shown
# ETV1 = ETV1 (Homo sapiens, UniProt P50549 1-477)
# Procedure, shortened: (§1)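 In yeast, human transcription factors were expressed with a GST fusion, then pulled down on glutathione beads and given DNA barcodes. Pooled with a tag-only sample, they were exposed to 200 nmole of a 16-mer random double-stranded DNA library (Tris/NaCl/DTT/glycerol buffer, room temperature, 30 min), washed, crosslinked with 0.1% formaldehyde, proximity-ligated using BsaI/T4 ligase for 1 h at 37 °C, PCR-amplified and read on an Illumina NextSeq500. Each hexamer's frequency of reads for a factor, divided by the matching frequency for the tag-only sample, gives the binding signal.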
# ERF = biological target: T1, ERF (Homo sapiens, UniProt P50548 1-548)
# T1 sequence: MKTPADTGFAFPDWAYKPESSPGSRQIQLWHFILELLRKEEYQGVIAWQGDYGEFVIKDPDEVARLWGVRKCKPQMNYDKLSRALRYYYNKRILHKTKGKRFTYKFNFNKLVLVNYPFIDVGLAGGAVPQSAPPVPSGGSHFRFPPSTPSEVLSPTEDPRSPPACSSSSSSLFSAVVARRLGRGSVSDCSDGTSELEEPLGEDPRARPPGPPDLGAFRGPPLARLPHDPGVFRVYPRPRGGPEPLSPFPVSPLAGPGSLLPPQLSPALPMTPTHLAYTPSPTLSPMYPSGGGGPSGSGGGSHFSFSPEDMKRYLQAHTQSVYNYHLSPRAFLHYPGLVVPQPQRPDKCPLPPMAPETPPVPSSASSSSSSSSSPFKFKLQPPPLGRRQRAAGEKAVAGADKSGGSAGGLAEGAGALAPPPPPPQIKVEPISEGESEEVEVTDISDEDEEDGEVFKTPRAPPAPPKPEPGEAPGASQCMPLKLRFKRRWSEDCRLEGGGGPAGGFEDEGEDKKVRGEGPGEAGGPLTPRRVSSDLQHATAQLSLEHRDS
# Procedure, shortened: as §1
# ETV3L = biological target: T2, ETV3L (Homo sapiens, UniProt Q6ZN32 1-361)
# T2 sequence: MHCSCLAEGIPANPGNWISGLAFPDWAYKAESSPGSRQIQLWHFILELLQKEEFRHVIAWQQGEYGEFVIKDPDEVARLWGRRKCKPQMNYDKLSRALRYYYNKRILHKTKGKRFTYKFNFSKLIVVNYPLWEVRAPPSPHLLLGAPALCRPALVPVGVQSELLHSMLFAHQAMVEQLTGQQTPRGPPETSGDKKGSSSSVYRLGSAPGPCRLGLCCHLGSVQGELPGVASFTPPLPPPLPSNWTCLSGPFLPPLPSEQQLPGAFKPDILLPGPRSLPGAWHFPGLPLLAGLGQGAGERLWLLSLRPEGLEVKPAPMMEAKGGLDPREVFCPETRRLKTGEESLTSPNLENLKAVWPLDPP
# Procedure, shortened: as §1
# ETS2 = biological target: T3, ETS2 (Homo sapiens, UniProt P15036 1-469)
# T3 sequence: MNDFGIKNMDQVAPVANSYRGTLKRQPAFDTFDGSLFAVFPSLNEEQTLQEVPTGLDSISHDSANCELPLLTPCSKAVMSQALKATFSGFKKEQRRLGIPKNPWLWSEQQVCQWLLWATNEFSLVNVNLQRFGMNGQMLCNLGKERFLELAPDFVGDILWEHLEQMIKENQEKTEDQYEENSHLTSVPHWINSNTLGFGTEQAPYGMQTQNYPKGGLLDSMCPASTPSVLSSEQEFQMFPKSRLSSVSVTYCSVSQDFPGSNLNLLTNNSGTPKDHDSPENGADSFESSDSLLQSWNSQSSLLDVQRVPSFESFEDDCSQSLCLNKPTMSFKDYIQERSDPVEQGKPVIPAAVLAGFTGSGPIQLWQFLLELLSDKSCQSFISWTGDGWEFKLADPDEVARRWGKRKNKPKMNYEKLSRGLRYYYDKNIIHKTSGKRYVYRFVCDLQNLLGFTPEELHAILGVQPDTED
# Procedure, shortened: as §1
# SPDEF = biological target: T4, SPDEF (Homo sapiens, UniProt O95238 1-335)
# T4 sequence: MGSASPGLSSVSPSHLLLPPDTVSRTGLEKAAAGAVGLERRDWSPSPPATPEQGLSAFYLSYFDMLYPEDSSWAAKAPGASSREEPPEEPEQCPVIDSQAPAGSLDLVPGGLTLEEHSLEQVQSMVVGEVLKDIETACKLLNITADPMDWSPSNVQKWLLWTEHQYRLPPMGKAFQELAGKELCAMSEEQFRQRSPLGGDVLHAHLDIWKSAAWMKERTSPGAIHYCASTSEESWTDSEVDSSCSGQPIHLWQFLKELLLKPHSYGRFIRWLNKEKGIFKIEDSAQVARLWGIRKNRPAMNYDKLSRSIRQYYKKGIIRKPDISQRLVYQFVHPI
# Procedure, shortened: as §1
# ETV7 = biological target: T5, ETV7 (Homo sapiens, UniProt Q9Y603 1-341)
# T5 sequence: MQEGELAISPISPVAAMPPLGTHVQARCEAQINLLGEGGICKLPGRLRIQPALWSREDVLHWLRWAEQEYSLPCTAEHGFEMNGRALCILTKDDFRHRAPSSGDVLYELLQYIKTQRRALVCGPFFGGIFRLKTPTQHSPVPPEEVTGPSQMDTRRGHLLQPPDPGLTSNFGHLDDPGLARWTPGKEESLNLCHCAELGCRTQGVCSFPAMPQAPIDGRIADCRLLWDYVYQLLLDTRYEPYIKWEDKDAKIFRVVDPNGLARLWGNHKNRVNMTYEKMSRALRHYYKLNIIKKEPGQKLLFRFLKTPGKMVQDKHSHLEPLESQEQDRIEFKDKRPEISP
# Procedure, shortened: as §1
# ELF5 = biological target: T6, ELF5 (Homo sapiens, UniProt Q9UKW6-2 1-255)
# T6 sequence: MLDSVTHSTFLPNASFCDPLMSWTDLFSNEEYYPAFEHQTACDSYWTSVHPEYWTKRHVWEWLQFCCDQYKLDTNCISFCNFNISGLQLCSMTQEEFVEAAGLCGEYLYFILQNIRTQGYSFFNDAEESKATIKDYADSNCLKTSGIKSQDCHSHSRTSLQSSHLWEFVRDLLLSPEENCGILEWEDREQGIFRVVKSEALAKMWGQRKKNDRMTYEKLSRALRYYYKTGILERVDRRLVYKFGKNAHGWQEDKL
# Procedure, shortened: as §1
# ETV3 = biological target: T7, ETV3 (Homo sapiens, UniProt P41162-2 1-143)
# T7 sequence: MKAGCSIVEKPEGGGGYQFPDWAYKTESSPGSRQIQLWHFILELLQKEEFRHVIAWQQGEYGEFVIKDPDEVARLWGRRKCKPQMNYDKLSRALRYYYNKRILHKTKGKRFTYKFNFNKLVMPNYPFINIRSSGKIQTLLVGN
# Procedure, shortened: as §1
# ETV6 = ETV6 (Homo sapiens, UniProt P41212 1-452)
# Procedure, shortened: as §1
# Sequence of ETV6 (P41212 whole entry): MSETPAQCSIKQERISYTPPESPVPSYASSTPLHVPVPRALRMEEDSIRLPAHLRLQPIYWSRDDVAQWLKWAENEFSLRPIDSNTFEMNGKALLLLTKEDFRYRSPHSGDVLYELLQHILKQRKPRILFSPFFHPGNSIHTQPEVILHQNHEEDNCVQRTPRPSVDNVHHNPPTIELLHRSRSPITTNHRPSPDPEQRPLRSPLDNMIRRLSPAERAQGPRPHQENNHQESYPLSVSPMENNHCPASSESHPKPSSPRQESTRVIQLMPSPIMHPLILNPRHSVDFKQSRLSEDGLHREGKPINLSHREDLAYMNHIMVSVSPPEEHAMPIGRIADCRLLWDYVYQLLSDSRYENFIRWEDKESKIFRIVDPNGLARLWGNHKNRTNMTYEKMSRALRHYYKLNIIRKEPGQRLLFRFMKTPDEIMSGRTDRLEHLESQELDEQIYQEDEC
# Sequence of ETV1 (P50549 whole entry, the tested form may be a part): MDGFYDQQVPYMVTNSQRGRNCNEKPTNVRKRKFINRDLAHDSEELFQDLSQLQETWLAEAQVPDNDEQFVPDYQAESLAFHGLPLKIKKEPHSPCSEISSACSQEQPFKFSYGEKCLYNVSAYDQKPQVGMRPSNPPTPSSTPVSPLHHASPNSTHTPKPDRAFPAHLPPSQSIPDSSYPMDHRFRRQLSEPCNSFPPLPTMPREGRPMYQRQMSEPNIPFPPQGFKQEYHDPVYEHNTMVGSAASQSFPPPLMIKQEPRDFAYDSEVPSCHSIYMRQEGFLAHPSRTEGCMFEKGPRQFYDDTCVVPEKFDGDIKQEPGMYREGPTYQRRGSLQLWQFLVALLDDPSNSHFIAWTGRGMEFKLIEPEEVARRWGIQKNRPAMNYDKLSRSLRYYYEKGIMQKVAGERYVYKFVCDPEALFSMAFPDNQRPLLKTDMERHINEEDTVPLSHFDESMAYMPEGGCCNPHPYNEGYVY
sequence,measurement,setting,value
ATAGAA,binding signal,ETV1,"1.12 fold enrichment (6-mer frequency, TF over GST control)"
same,binding signal,ERF,"1.1 fold enrichment (6-mer frequency, TF over GST control)"
same,binding signal,ETV3L,"1.1 fold enrichment (6-mer frequency, TF over GST control)"
same,binding signal,ETS2,"1.07 fold enrichment (6-mer frequency, TF over GST control)"
same,binding signal,SPDEF,"1.02 fold enrichment (6-mer frequency, TF over GST control)"
same,binding signal,ETV7,"1.16 fold enrichment (6-mer frequency, TF over GST control)"
same,binding signal,ELF5,"1.04 fold enrichment (6-mer frequency, TF over GST control)"
same,binding signal,ETV3,"1.1 fold enrichment (6-mer frequency, TF over GST control)"
same,binding signal,ETV6,"1.13 fold enrichment (6-mer frequency, TF over GST control)"
